From the supplement of paper PMC8728848 come the findings set out here.

The entries come from a sample that favours the strongest signals as a whole.

Holding throughout (assay): glycan array binding signal (z-score within array); higher = stronger binding
Common to all, as to conditions: glycan notation: IUPAC condensed, linker removed

For experiment [1], the target named is GlcNAc(b1-3)Gal(b1-4)GlcNAc(b1-3)Gal(b1-4)GlcNAc(b1-3)Gal(b1-4)GlcNAc(b1-2)Man(a1-3)[GlcNAc(b1-3)Gal(b1-4)GlcNAc(b1-3)Gal(b1-4)GlcNAc(b1-3)Gal(b1-4)GlcNAc(b1-2)Man(a1-6)]Man(b1-4)GlcNAc(b1-4)[Fuc(a1-6)]GlcNAc. A digest of the protocol:
(§1)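 Negative Z-scores can be read as non-binding. The Z-score is calculated within each array and then averaged across arrays of one protein sequence at different concentrations or buffers and across linkers. Arrays, 3228 in all, were curated from the Consortium for Functional Glycomics database and kept only where the protein sequence was available.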

Experiment [2] deals with GlcNAc(b1-3)Gal(b1-4)GlcNAc(b1-3)[GlcNAc(b1-3)Gal(b1-4)GlcNAc(b1-3)]GalNAc. A digest of the protocol: as §1
The target of another experiment is GlcNAc(b1-6)GalNAc. A digest of the protocol: as §1
The next experiment concerns the target Man(a1-6)Man. A digest of the protocol: as §1
The target in experiment [3] is Neu5Ac(a2-3)Gal(b1-3)GalNAc(b1-3)Gal(a1-4)Gal(b1-4)Glc. The essentials:
as §1

Experiment [4] deals with Neu5Ac(a2-3)Gal(b1-3)GalNAc(b1-4)[Neu5Ac(a2-8)Neu5Ac(a2-3)]Gal(b1-4)Glc. A digest of the protocol: as §1
For experiment [5], the target named is Neu5Ac(a2-3)Gal(b1-4)[Fuc(a1-3)]GlcNAc(b1-3)Gal(b1-4)[Fuc(a1-3)]GlcNAc(b1-3)Gal(b1-4)[Fuc(a1-3)]GlcNAc. The essentials:
as §1

The target in experiment [6] is Neu5Ac(a2-3)Gal(b1-4)[Fuc(a1-3)]GlcNAc(b1-3)GalNAc. The essentials: as §1
Experiment [7] concerns the target Neu5Ac(a2-3)Gal(b1-4)[Fuc(a1-3)]GlcNAc(b1-6)[Neu5Ac(a2-3)Gal(b1-3)]GalNAc. The essentials:
as §1

The target of experiment [8] is Neu5Ac(a2-3)Gal6S(b1-4)[Fuc(a1-3)]GlcNAc. A digest of the protocol: as §1
For another experiment, the target named is Neu5Ac(a2-6)Gal(b1-4)Glc. A digest of the protocol: as §1
Experiment [9] addresses Neu5Ac(a2-6)Gal(b1-4)GlcNAc(b1-2)Man(a1-6)Man(b1-4)GlcNAc(b1-4)GlcNAc. A digest of the protocol:
as §1

The target of experiment [10] is Neu5Ac(a2-6)Gal(b1-4)GlcNAc(b1-3)Gal(b1-3)GlcNAc. The essentials:
as §1

Experiment [11] addresses Neu5Ac(a2-6)Gal(b1-4)GlcNAc(b1-3)Gal(b1-4)GlcNAc(b1-3)Gal(b1-4)GlcNAc(b1-2)Man(a1-3)[Neu5Ac(a2-6)Gal(b1-4)GlcNAc(b1-3)Gal(b1-4)GlcNAc(b1-3)Gal(b1-4)GlcNAc(b1-2)Man(a1-6)]GalNAc. The essentials: as §1
Experiment [12] addresses Neu5Ac(a2-6)Gal(b1-4)GlcNAc(b1-3)Gal(b1-4)[Fuc(a1-3)]GlcNAc(b1-3)Gal(b1-4)[Fuc(a1-3)]GlcNAc. The essentials: as §1
In experiment [13] the target is Neu5Ac(a2-6)Gal(b1-4)GlcNAc(b1-3)[Neu5Ac(a2-6)Gal(b1-4)GlcNAc(b1-6)]GalNAc. A digest of the protocol: as §1
Experiment [14] deals with Neu5Ac(a2-8)Neu5Ac(a2-8)Neu5Ac(a2-3)[Gal(b1-3)GalNAc(b1-4)]Gal(b1-4)Glc. The essentials:
as §1

In experiment [15] the target is Neu5Ac(a2-8)Neu5Gc(a2-3)Gal(b1-4)GlcNAc. A digest of the protocol: as §1
Experiment [16] deals with Neu5Ac9Ac(a2-3)Gal(b1-4)GlcNAc. A digest of the protocol: as §1
The target in experiment [17] is Neu5Ac9Ac(a2-6)Gal(b1-4)GlcNAc. A digest of the protocol: as §1
In experiment [18] the target is Neu5Gc(a2-8)Neu5Gc(a2-3)Gal(b1-4)GlcNAc. The essentials: as §1

B1: SspB C123 (Streptococcus gordonii), Q54186 (protein)
chain: MAHFHYSSLLAQPQINKEIKNEDGVDIDRTLVAKQSIGKFELKTEALTAGRPKTTSFVLVDPLPTGYKFDLDATKAASTGFDTTYDEASHTVTFKATDETLATYNADLTKPVETLHPTVVGRVLNDGATYTNNFTLTVNDAYGIKSNVVRVTTPGKPNDPDNPNNNYIKPTKVNKNKEGLNIDGKEVLAGSTNYYELTWDLDQYKGDKSSKEAIQNGFYYVDDYPEEALDVRPDLVKVADEKGNQVSGVSVQQYDSLEAAPKKVQDLLKKANITVKGAFQLFSADNPEEFYKQYVSTGTSLVITDPMTVKSEFGKTGGKYENKAYQIDFGNGYATEVVVNNVPKITPKKDVTVSLDPTSENLDGQTVQLYQTFNYRLIGGFIPQNHSEELEDYSFVDDYDQAGDQYTGNYKTFSSLNLTMKDGSVIKAGTDLTSQTTAETDATNGIVTVRFKEDFLQKISLDSPFQAETYLQMRRIAIGTFENTYVNTVNKVAYASAAALEHHHHHH
In the case of B1, the “glycan array binding signal (z-score)” value was 0.372 in [1]; 0.786 in [2]; -0.398 in the experiment with GlcNAc(b1-6)GalNAc; 3.13 with Man(a1-6)Man; -0.945 in experiment [3]; -0.494 in experiment [4]. Further, the “glycan array binding signal (z-score)” value in experiment [5] was 2.7; in [6], 2.98; in [7], 3.38; in [8] it was -0.28; with Neu5Ac(a2-6)Gal(b1-4)Glc it was -0.254; in experiment [9], -0.261. Besides, the “glycan array binding signal (z-score)” value in experiment [10] is -0.017; in experiment [11], 3.21; in experiment [12], 0.632; in [13], -0.829; in experiment [14] it was 5.25; in experiment [15], -0.198. Moreover, the “glycan array binding signal (z-score)” value is -0.938 in [16], 0.758 in experiment [17] and -0.249 in [18].
